Hits are enriched below; roughly 28% of the tested compounds scored in any of these assays.
CYP2C9 activ: human CYP2C9 activators, primary screen, biochemical, luminescence | Cytochrome P450 2C9 (Homo sapiens), P11712 | recombinant CYP2C9, luciferin-H conversion; stronger effect = higher value; factor 1 = untreated enzyme, 0 = blocked | activation factor at 5 µM | hit rate 1.4% among 96,000;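 active = activation factor of 2 or more for CYP2C9 at a 5 µM dose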;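 note: 0 = sulfaphenazole-blocked wells and 1 = vehicle-only wells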
CD11b adhes enh: enhancers of CD11b/CD18 adhesion to fibrinogen, primary screen, K562 cells, luminescence | Integrin beta-2 (Homo sapiens) + Integrin alpha-M (Homo sapiens), P05107+P11215 | ATPlite luminescence | activation, % at 10 µM | hit rate 0.07% among 93,000;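 active = 10 µM primary screen giving 50% or more activity, confirmed by 40% or more on retest at that dose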
CYP2C19 inh: blockers of cytochrome P450 2C19 activity – biochemical, luminescence, ADME assay, primary screen; P33261; CYP2C19 Supersomes, luciferin-H EGE luminescence, 30 min; inhibition, % at 5 µM; hit rate 21% among 96,000; AID 778, 2007;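 active = CYP2C19 inhibition above a set limit at 5 µM in the primary screen, cut at about 50% in these data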;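 note: plate controls were negative control wells for no effect and 2.5 mM tranylcypromine positive control for full effect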
Target sequence (P33261 whole entry, looked up): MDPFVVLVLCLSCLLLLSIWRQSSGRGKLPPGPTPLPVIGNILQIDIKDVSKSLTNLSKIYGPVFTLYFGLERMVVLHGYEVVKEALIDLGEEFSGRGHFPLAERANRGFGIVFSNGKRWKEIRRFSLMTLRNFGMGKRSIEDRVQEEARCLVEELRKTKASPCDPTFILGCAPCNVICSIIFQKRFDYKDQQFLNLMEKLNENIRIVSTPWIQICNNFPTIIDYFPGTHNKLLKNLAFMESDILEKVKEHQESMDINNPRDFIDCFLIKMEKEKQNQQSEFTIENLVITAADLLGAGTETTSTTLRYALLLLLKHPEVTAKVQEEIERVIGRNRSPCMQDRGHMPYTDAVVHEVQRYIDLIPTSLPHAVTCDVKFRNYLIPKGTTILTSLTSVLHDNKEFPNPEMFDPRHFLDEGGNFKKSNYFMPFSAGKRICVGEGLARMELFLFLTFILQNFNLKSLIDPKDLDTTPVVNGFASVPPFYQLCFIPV
CYP2C9 inhib: blockers of cytochrome P450 2C9 activity – biochemical, luminescence, ADME assay, primary screen; inhibition, % at 5 µM; hit rate 20% among 96,000; P11712; CYP2C9 Supersomes, luciferin-H conversion;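 active = blocking of liver enzyme CYP2C9 beyond about 50% at 5 µM, limit read from the data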
CD11b adhes inh: inhibitors of CD11b/CD18 adhesion to fibrinogen, primary screen, K562 cells, luminescence; Integrin beta-2 (Homo sapiens) + Integrin alpha-M (Homo sapiens), P05107+P11215; ATPlite luminescence; Mn2+ added to activate the integrin; inhibition, % at 10 µM; hit rate 0.54% among 93,000; AID 1497, 2009;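 active = primary inhibition of 50% or more at 10 µM, then 40% or more on retest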
CYP2C19 activ: human CYP2C19 activators, primary screen, biochemical, luminescence | 96,000 tested, under 10 active | Cytochrome P450 2C19 (Homo sapiens), P33261 | activation factor at 5 µM | recombinant CYP2C19, luciferin-H EGE luminescence; stronger effect = higher value; 0 = fully inhibited enzyme, 1 = untreated enzyme;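 active = activation factor of at least 2 at 5 µM in the primary screen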;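 note: 0 = wells with 2.5 mM tranylcypromine and 1 = vehicle-only wells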
Active calls of the source: *.

COCC(=O)N(Cc1ccc(OC)cc1)Cc1nc2ccccc2c(=O)[nH]1 was read as CYP2C9 activ 1.1, CD11b adhes enh 3, CYP2C19 inh 27, CYP2C9 inhib -6, CD11b adhes inh 0 and CYP2C19 activ 0.7.
CC1CC(C)CN(C(=O)CCCn2c(=S)[nH]c3ccccc3c2=O)C1 (stereo unspecified) was read as CYP2C9 activ 0.6, CD11b adhes enh -3, CYP2C19 inh 85*, CYP2C9 inhib 39, CD11b adhes inh 6 and CYP2C19 activ 0.1.
Screening CC(=O)n1cc(-c2ccncc2)c2ccccc21 returned CYP2C9 activ 0.2, CD11b adhes enh 3, CYP2C19 inh 80*, CYP2C9 inhib 79*, CD11b adhes inh -3 and CYP2C19 activ 0.2.
COc1ccc(/C=C2\SC(c3ccc(C)cc3)=NC2=O)cc1OC was read as CYP2C9 activ 0.7, CD11b adhes enh 6, CYP2C19 inh 11, CYP2C9 inhib 25, CD11b adhes inh 1 and CYP2C19 activ 0.9.
Screening CCCCn1nnnc1SCC(=O)NCc1ccco1 returned CYP2C9 activ 0.8, CD11b adhes enh 0, CYP2C19 inh 19, CYP2C9 inhib 24, CD11b adhes inh -4 and CYP2C19 activ 0.8.
CCOC(=O)c1c(C)[nH]c(C)c1C(=O)COC(=O)c1ccc(S(=O)(=O)N(CC)CC)cc1 was read as CYP2C9 activ 0, CD11b adhes enh -2, CYP2C19 inh 84*, CYP2C9 inhib 97*, CD11b adhes inh 27 and CYP2C19 activ 0.2.
Screening COc1ccc(CN2CCN(C(=O)c3cccnc3)CC2)cc1Br returned CYP2C9 activ 0.5, CD11b adhes enh -1, CYP2C19 inh 94*, CYP2C9 inhib 47, CD11b adhes inh 24 and CYP2C19 activ 0.1.
COc1cccc(Cn2c(NCc3cccnc3)nc3c2c(=O)n(C)c(=O)n3C)c1 was read as CYP2C9 activ 0.6, CYP2C19 inh 13, CYP2C9 inhib 35 and CYP2C19 activ 0.9.
`O=C(OCc1cnc(Cl)s1)c1cccc(Cl)c1Cl` gave CYP2C9 activ 0.6, CD11b adhes enh 5, CYP2C19 inh 92*, CYP2C9 inhib 45, CD11b adhes inh -23 and CYP2C19 activ 0.1.
COc1cc(S(=O)(=O)Nc2c(C)cc(C)cc2C)ccc1Cl was read as CYP2C9 activ 0.9, CD11b adhes enh -2, CYP2C19 inh 44, CYP2C9 inhib 14, CD11b adhes inh -7 and CYP2C19 activ 0.6.
Cc1cccc(OCC(=O)Nc2cccc(O)c2)c1 was read as CYP2C9 activ 0.8, CD11b adhes enh -3, CYP2C19 inh 79*, CYP2C9 inhib 22, CD11b adhes inh -11 and CYP2C19 activ 0.2.
FC(F)(F)c1cnc2c(c1)Nc1ccccc1S2 was read as CYP2C9 activ 0.8, CD11b adhes enh -3, CYP2C19 inh 30, CYP2C9 inhib 16, CD11b adhes inh -3 and CYP2C19 activ 0.7.
For CCN1CCc2c(C#N)c(N3CCCCC3)nc(NCc3ccccc3)c2C1 the results were CYP2C9 activ 0.3, CD11b adhes enh 0, CYP2C19 inh 30, CYP2C9 inhib 70*, CD11b adhes inh 7 and CYP2C19 activ 0.7.
`CCOC(=O)c1sc2ncnc(N3CCN(c4ccc(OC)cc4)CC3)c2c1C` gave CYP2C9 activ 0.8, CD11b adhes enh -1, CYP2C19 inh 15, CYP2C9 inhib 20, CD11b adhes inh 10 and CYP2C19 activ 0.8.
For CCc1nnc(NC(=O)CSc2nnc(-c3ccco3)n2CC)s1 the results were CYP2C9 activ 0.4, CD11b adhes enh -2, CYP2C19 inh 39, CYP2C9 inhib 65*, CD11b adhes inh 1 and CYP2C19 activ 0.6.
`Cc1ccc(NC(=O)Cc2ccc(F)cc2)cc1` gave CYP2C9 activ 0.8, CD11b adhes enh -3, CYP2C19 inh 97*, CYP2C9 inhib 18, CD11b adhes inh 3 and CYP2C19 activ 0.
